Records with an inconclusive call do not appear. Active and inactive are the calls of the source. Calls follow the shape of the dose curve; as a rule, active = well fitted curve in the direction sought with a large enough effect in the repeat runs; inconclusive = weak or mixed curves; inactive = no such curve, though single readings can be large; an effect the other way counts as inactive or inconclusive.
Experiment: qHTS RealTime-Glo MT Cell Viability Assay in HepG2 cells - 40 hour (AID 1224870); also: nearly all actives have a fitted effect of over 50% in size
Conditions: RealTime-Glo luminescence; series mostly up to 76.8 µM; activity change, negative = cytotoxic: at the top concentration
Method in brief: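 HepG2 cells (600/well) mixed with RealTime-Glo MT reagent, settled 5 h at 37 C/5% CO2 before compound addition. Nonlytic NanoLuc luminescence from viable-cell prosubstrate reduction read repeatedly during 40 h treatment at 37 C.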
% is scaled to controls: 0 for no effect and ±100 for the full control effect.

| SMILES | activity change, negative = cytotoxic |
| --- | --- |
| CC(C)=CC1CC(C)CCO1 (stereo not given) | 3.37% (inactive) |
| O=C1OC(=O)c2ccc3c4c(ccc1c24)C(=O)OC3=O | -4.61% (inactive) |
| CC1CCCCC1 | 2.58% (inactive) |
| Cc1cc(C)c(C=O)c(C)c1 | 22.2% (inactive) |
| Clc1nc2ccccc2s1 | 30.2% (inactive) |
| Cc1cn[nH]c1 | 2.53% [at 35.3 µM] (inactive) |
| CCCC(C)CCC(C)=O (stereo not given) | -2.07% (inactive) |
| Cc1cccc(Br)c1 | -2.71% (inactive) |
| O=CC1CC1 | 0.845% (inactive) |
| OCCC(O)CO (stereo not given) | -12% (inactive) |
| COC(=O)CC#N | -0.678% (inactive) |
| O=C(O)CCCCCCC(=O)O | -0.789% (inactive) |
| Clc1cccnc1 | -5.47% (inactive) |
| CCOB(OCC)OCC | -3.79% (inactive) |
| CC(=O)C=O | -5.89% (inactive) |
| CCC(=O)CC(C)CC (stereo not given) | -5.05% [at 0.29 µM] (inactive) |

| SMILES | activity change, negative = cytotoxic |
| --- | --- |
| CCN(CC)CCCN(c1ccccc1)C1Cc2ccccc2C1 | -19.9% [at 35.3 µM] (inactive) |
| O=C=NCc1cccc(CN=C=O)c1 | 0.58% [at 15.8 µM] (inactive) |
| COc1ccc(C#N)cc1 | -2.67% (inactive) |
| CCCCCCCCC(C)=O | -1.11% (inactive) |
| CCc1ccc(O)c(C(C)(C)C)c1 | -8.41% (inactive) |
| CCCCCCCC/C=C\CCCCCCCC(=O)OCCOC(=O)CCCCCCC/C=C\CCCCCCCC | -10.7% (inactive) |
| CCCCCCCCCCCCCc1ccccc1 | 23.2% [at 35.3 µM] (inactive) |
| CCOC(=O)CN | -5.22% (inactive) |
| Cc1c(C(=O)O)cccc1[N+](=O)[O-] | 0.172% (inactive) |
| CCc1ccc(C)nc1 | 24.4% (inactive) |
| COc1cccc(O)c1 | -1.21% (inactive) |
| CC(=O)O[C@@H]1C[C@@H]2CC[C@@]1(C)C2(C)C | 2.28% (inactive) |
| CCCCCCCC(C)=O | 5.01% (inactive) |
| C=CC(C)C#N (stereo not given) | 23.5% (inactive) |
| CCC(=O)OCCc1ccccc1 | -7.06% (inactive) |
| O=S(O)O | -0.0421% [at 15.8 µM] (inactive) |

Experiment: A CellTox Green Cytotoxicity Assay to monitor cytotoxicity in HEK293 cells - 40 hour (AID 1224871); also: nearly all actives have a fitted effect of over 45% in size; also: potency is read from the fitted curve at half-maximal effect
Conditions: CellTox Green fluorescence; series mostly up to 76.8 µM; cytotoxicity increase: at the top concentration
Method in brief: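 Dead-cell fluorescence measured kinetically: asymmetric cyanine dye, HEK293, 600 cells/well, 5 h settle, 23 nL cpd/DMSO, 37 C, reads 0–40 h every 8 h.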

| SMILES | cytotoxicity increase | Potency |
| --- | --- | --- |
| CC(C)=CC1CC(C)CCO1 (stereo not given) | -0.0404% (inactive) |  |
| O=C1OC(=O)c2ccc3c4c(ccc1c24)C(=O)OC3=O | -4.48% (inactive) |  |
| CC1CCCCC1 | 2.17% (inactive) |  |
| Cc1cc(C)c(C=O)c(C)c1 | -2.29% (inactive) |  |
| Clc1nc2ccccc2s1 | 6.56% (inactive) |  |
| Cc1cn[nH]c1 | -11.4% [at 35.3 µM] (inactive) |  |
| Cc1cccc(Br)c1 | 4.31% (inactive) |  |
| O=CC1CC1 | -0.652% (inactive) |  |
| OCCCc1cccnc1 | -7.96% (inactive) |  |
| OCCC(O)CO (stereo not given) | -4.05% (inactive) |  |
| COC(=O)CC#N | -1.42% (inactive) |  |
| O=C(O)CCCCCCC(=O)O | 9.26% (inactive) |  |
| COc1ccccc1C=O | 22% (inactive) |  |
| Clc1cccnc1 | 2.49% (inactive) |  |
| CCOB(OCC)OCC | -27.4% (inactive) |  |
| CC(=O)C=O | 5.55% (inactive) |  |
| CCC(=O)CC(C)CC (stereo not given) | 5.38% [at 0.29 µM] (inactive) |  |

| SMILES | cytotoxicity increase | Potency |
| --- | --- | --- |
| O=C=NCc1cccc(CN=C=O)c1 | -14.1% [at 15.8 µM] (inactive) |  |
| COc1ccc(C#N)cc1 | -6.79% (inactive) |  |
| CCCCCCCCC(C)=O | -15% (inactive) |  |
| CCc1ccc(O)c(C(C)(C)C)c1 |  | 38.9 µM (active) |
| CCCCCCCC/C=C\CCCCCCCC(=O)OCCOC(=O)CCCCCCC/C=C\CCCCCCCC | -0.625% (inactive) |  |
| CCCCCCCCCCCCCc1ccccc1 | -10.4% [at 35.3 µM] (inactive) |  |
| CCOC(=O)CN | -3.33% (inactive) |  |
| CCc1ccc(C)nc1 | 0.442% (inactive) |  |
| COc1cccc(O)c1 | -17.6% (inactive) |  |
| CC(=O)O[C@@H]1C[C@@H]2CC[C@@]1(C)C2(C)C | -7.41% (inactive) |  |
| OCCN1CN(CCO)CN(CCO)C1 | 13.4% (inactive) |  |
| CCCCCCCC(C)=O | -7.81% (inactive) |  |
| CCCCCCCC(OC)OC | 11.2% [at 35.3 µM] (inactive) |  |
| C=CC(C)C#N (stereo not given) | -11.6% (inactive) |  |
| CCC(=O)OCCc1ccccc1 | -8.28% (inactive) |  |
| O=S(O)O | -2.31% [at 15.8 µM] (inactive) |  |
